# Compounds with a hit are over-represented: about 2.9% of the library has one in this group of screens.
# PG9 Ab binder – binds the HIV-1 gp120 antibody PG9 | TR-FRET gp120-PG9 antibody binding | inhibition, % at 6.7 µM | 360,000 compounds, 0.43% hits; in the data active = inhibition above about 8.5%
# PGE2 EP2 inh – EP2 receptor (human) inhibition; C6 glioma cells expressing human EP2, cAMP TR-FRET; cells stimulated with saturating PGE2; inhibition, % at 25 µM; 260,000 compounds, 0.52% hits; AID 1422;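 active = percent inhibition above 40 after rounding to a whole number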;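 also: rat C6 glioma host cells with rolipram phosphodiesterase inhibitor present; the protocol text gives 20 µM as final concentration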
# Target sequence (P43116 whole entry, looked up): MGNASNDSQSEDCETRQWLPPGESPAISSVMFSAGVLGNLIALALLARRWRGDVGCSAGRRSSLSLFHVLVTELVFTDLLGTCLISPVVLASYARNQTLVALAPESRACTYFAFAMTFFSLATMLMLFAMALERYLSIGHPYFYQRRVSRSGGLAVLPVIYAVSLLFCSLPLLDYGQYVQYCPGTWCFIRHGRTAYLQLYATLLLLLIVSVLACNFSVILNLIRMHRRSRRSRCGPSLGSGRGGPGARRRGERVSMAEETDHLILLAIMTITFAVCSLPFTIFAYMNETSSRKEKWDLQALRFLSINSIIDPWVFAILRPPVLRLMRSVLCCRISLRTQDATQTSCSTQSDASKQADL
# EP2 modulator – modulates human prostaglandin E2 receptor EP2 signaling; P43116; EP2-expressing cells, cAMP HTRF FRET, PGE2 co-stimulation; induction, % at 25 µM; 260,000 compounds, 0.83% hits; AID 940;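 active = compounds whose cAMP rise, as percent of the full-agonist control response, exceeds 60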;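 also: rat C6 glioma line stably carrying human EP2 under a CMV promoter; the protocol text gives 20 µM as final concentration; 100% = response of wells given 1 µM PGE2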
# NR1D1 modulator – modulators of human Rev-erb alpha DNA binding; activity, % at 10 µM; P20393; Rev-erbα–FITC-DNA binding, fluorescence polarization, 90 min; 370,000 compounds, 0.79% hits;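 active = activity above about 14%, limit read from the data; passing the limit was not always enough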;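 also: 0% = DMSO wells with 35 nM protein and 100% = DMSO wells with 750 nM protein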
# RAM inhibit – inhibitors of the yeast RAM network; S. cerevisiae dse1pr::URA3 reporter, 5-FOA growth OD615, 2 d; analog-sensitive cbk1-as2 kinase mutant strain; inhibition, % at 50 µM; 190,000 compounds, 1.8% hits;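 active = inhibition above a set limit, 3 SD over mean compound inhibition, cut at about 8.4% in these data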;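 also: 0% = DMSO-only wells with no growth and 100% = 10 µM 1-NA-PP1 full growth; inhibition rescues growth on 5-FOA so higher OD means more RAM inhibition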
# SKN-1 block – blocks SKN-1 activity in C. elegans; C. elegans VP596 Pgst-4::GFP/RFP ratio, acrylamide-induced, 24 h; inhibition, % at 21.8 µM; 360,000 compounds, 0.49% hits; AID 624304;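 active = interference check ratio from 0.5 to 1.5 plus GFP to RFP signal ratio inhibition reaching or exceeding a fixed threshold, cut at about 30% in these data, passing the limit was not always enough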
# RAM efflux-def – restores 5-FOA growth of efflux-deficient yeast; shares compounds with RAM inhibit; S. cerevisiae efflux-deficient reporter strain, 5-FOA growth OD615, 2 days; max inhibition, %; 1,200 tested, under 10 active; AID 1305; call rule not given here;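 also: plate controls were vehicle for no effect and reference inhibitor for full effect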
# EP2 cAMP induct – human EP2 receptor cAMP induction, negative in counter-screens; shares compounds with EP2 modulator; C6 glioma EP2 cells, cAMP HTRF induction; plus low (about EC15) PGE2 agonist; calls only at 20 µM (by protocol); 1,300 compounds, 47% hits;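 active = cAMP induction above 50% in the main assay while under 30% in all four parallel counter assays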;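 also: rat C6 glioma cells stably expressing human EP2 receptor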
# PG9 bind confirm – PG9 antibody binding, confirmed. shares compounds with PG9 Ab binder. TR-FRET PG9 antibody binding, biochemical. inhibition, % at 6.7 µM. 1,500 compounds, 90% hits; in the data active = inhibition above about 9%
# PGV04 Ab binding – PGV04 control antibody binding, counter-screen. AID 651604. inhibition, % at 6.7 µM. TR-FRET PGV04 antibody-gp120 binding, biochemical. shares compounds with PG9 Ab binder. 1,500 compounds, 95% hits; in the data active = inhibition above about 9.5%
# Rev-erbA confirm – confirmation of modulators of human Rev-erb alpha DNA binding | shares compounds with NR1D1 modulator | Rev-erb alpha FITC-DNA binding, fluorescence polarization, 90 min | activation, % at 25 µM | 3,000 compounds, 61% hits;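 active = activation at or above a set limit, or at least 3 SD above the negative control mean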;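 also: 0% = 35 nM protein with DMSO and 100% = 750 nM protein high control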
# RORg DNA counter – counter-screen for Rev-erb alpha modulators: RORgamma DNA binding; shares compounds with NR1D1 modulator; purified RORgamma protein-FITC-DNA binding, fluorescence polarization; IC50, µM; 910 compounds, 8% hits; AID 1259320;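 active = Compounds whose fitted half-maximal concentration for disrupting protein-DNA binding is below 10 micromolar; the record names Rev-erb in its text, so the target is in doubt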
# * = called active by the depositor; i = inactive; x = no result shown; + = active, no number.
SMILES,PG9 Ab binder,PGE2 EP2 inh,EP2 modulator,NR1D1 modulator,RAM inhibit,SKN-1 block,others
CC(C)C1(C)N=C(c2ncccc2C(=O)O)NC1=O (stereo not drawn),-1,8,72*,3,0,-3,EP2 cAMP induct=i
COc1ccccc1C=C1C(=O)NC(=S)NC1=O,-1,x,x,3,x,8,
C/C=C(\C)C(=O)O[C@H]1C[C@@H](OC(C)=O)[C@@]2(C(=O)OC)CO[C@@H]3C2[C@]12CO[C@](O)(C(=O)OC)[C@H]2[C@](C)(C12O[C@@]1(C)[C@H]1C[C@@H]2OC2OC=C[C@@]21O)[C@@H]3O (stereo partly drawn),x,13,11,x,x,x,
Cc1ccc(NP(=O)(Oc2ccccc2F)Oc2ccccc2F)cc1C,-1,4,71*,4,17*,5,RAM efflux-def=2;EP2 cAMP induct=i
C[C@]12CCC3C(CC[C@H]4C[C@@H](Cl)CC[C@]34C)C1CCC2=O (stereo partly drawn),x,12,64*,x,x,x,EP2 cAMP induct=+
CCN1C(=O)C(=C2C=C(C)N(Cc3ccco3)C(C)=C2)C(=O)N(CC)C1=S,20*,8,-35,2,3,4,PG9 bind confirm=22*;PGV04 Ab binding=27*
CCOc1ccc2nc(N=Nc3c(O)[nH]c(=S)[nH]c3=O)sc2c1,-5,1,29,25*,12*,21,RAM efflux-def=6;Rev-erbA confirm=36*;RORg DNA counter=i
CC(C)OP(=O)(OC(C)C)C(O)c1ccc(Br)cc1 (stereo not drawn),-1,1,16,2,0,-3,
CCCCn1c(=O)c(C(=O)Nc2ccccc2C)c(O)c2ccccc21,x,x,x,x,x,15,
C[C@@H]1CC[C@@]2(NC1)O[C@H]1C[C@H]3C4CC=C5C[C@@H](O)CC[C@]5(C)C4CC[C@]3(C)C1[C@@H]2C (stereo partly drawn),x,11,4,x,x,x,
CCC(=O)O[C@H]1CCC2C3CCC4=CC(=O)CC[C@]4(C)C3CC[C@@]21C (stereo partly drawn),x,10,77*,1,x,x,EP2 cAMP induct=+
CC(C)CCn1c(=O)c(C(=O)Nc2ccccc2S(N)(=O)=O)c(O)c2ccccc21,8,5,29,29*,4,14,Rev-erbA confirm=21*
COCCNC(=O)CN1C2CCC1CC(O)(c1ccccn1)C2 (stereo not drawn),x,x,-12,x,x,x,
CCOc1ccc2nc(N=Nc3c(O)[nH]c(=O)[nH]c3=O)sc2c1,-7,11,2,25*,x,11,Rev-erbA confirm=16
Cn1c(O)c(/C=C2\C=Nc3ccccc32)c(=O)n(C)c1=O,18*,x,x,4,x,51,PG9 bind confirm=13*;PGV04 Ab binding=28*
Cc1ccc(-n2c(O)c(/C=N/c3ncc(Br)cc3Br)c(=O)[nH]c2=O)cc1,-1,20,23,131*,4,14,Rev-erbA confirm=143*;RORg DNA counter=>40
CCOC(=O)C1CCCN(c2ccc([N+](=O)[O-])c3nonc23)C1 (stereo not drawn),-1,5,16,57*,-1,77,Rev-erbA confirm=57*;RORg DNA counter=2.5*
COC(=O)C1=Nc2ccccc2/C1=C\c1c(O)n(-c2ccc(Br)cc2)c(=O)[nH]c1=O,0,20,-50,0,2,11,
CN[C@@H]1[C@@H](O)C(OC2[C@@H](N)C[C@@H](N)[C@H](O[C@H]3O[C@H](C(C)O)[C@@H](O)[C@H](O)[C@H]3N)[C@H]2O)OC[C@]1(C)O (stereo partly drawn),x,13,6,x,x,x,
Cc1cc(OCC(=O)OC(C)C)c2c3c(c(=O)oc2c1)CCCC3,2,2,66*,4,5,3,EP2 cAMP induct=+
COc1cc2c(cc1OC)-c1c3c(cc4c1[C@@H](C2)N(C)CC4)OCO3,-8,6,-2,15*,1,1,Rev-erbA confirm=-3
CCn1nc(CC(=O)N(CCN(C)C)Cc2ccccc2F)c2ccccc2c1=O,x,6,-16,x,x,x,
CCCCCn1c(=O)c(C(=O)Nc2ccccc2Cl)c(O)c2ccccc21,-1,x,x,76*,x,3,Rev-erbA confirm=33*;RORg DNA counter=i
O=c1c2ccccc2nc(N2CCCC2)n1-c1ccc(Cl)cc1,-2,9,68*,0,1,-25,EP2 cAMP induct=+
O=[N+]([O-])c1ccc(N2CCCC2)c2ccncc12,-7,2,-37,36*,1,35*,Rev-erbA confirm=35*;RORg DNA counter=>40
SMILES,PG9 Ab binder,PGE2 EP2 inh,EP2 modulator,NR1D1 modulator,RAM inhibit,SKN-1 block,others
C=C(C)c1cccc(C(C)(C)NC(=O)NC2CN3CCC2CC3)c1 (stereo not drawn),0,11,21,38*,3,1,Rev-erbA confirm=46*
CN(N=O)c1ccc(O)c(O)c1,x,10,83*,x,x,x,EP2 cAMP induct=i
Cc1csc(NC(=O)CN2C3CCC2CC(O)(c2nccn2C)C3)n1 (stereo not drawn),x,x,-10,x,x,x,
C[C@]12CCC(=O)C=C1CC[C@@H]1C2CC[C@]2(C)C(=O)CCC12 (stereo partly drawn),-2,x,x,-1,x,1,
COc1ccc(N2C(=O)/C(=C/C=C/c3ccccc3[N+](=O)[O-])C(=O)NC2=S)cc1,-3,9,-70,-7,17*,x,RAM efflux-def=2
CN(CC(=O)Nc1ccccc1-c1ccccc1)C1CCCCC1,2,8,74*,-3,0,-19,EP2 cAMP induct=i
Cc1cc(C)cc(N2C(=O)NC(=O)/C(=C\c3cccn3-c3ccc(Cl)cc3)C2=O)c1,-1,17,-18,-11,5,-5,
CC(C)C1(C)N=C(c2nc3ccccc3cc2C(=O)O)NC1=O (stereo not drawn),2,7,2,3,1,10,
CCOC(=O)c1c(-n2c(C)cc(/C=C3/C(=O)NC(=O)N(CC)C3=O)c2C)sc2c1CCCC2,0,20,x,6,x,8,
O=C(CN1C2CCC1CC(O)(c1ccco1)C2)N(C1CCCCC1)C1CCCCC1 (stereo not drawn),x,x,-73,x,x,x,
COc1ccc2c(c1)C(=O)CC1(CCNCC1)O2,x,5,-49,x,x,x,
COc1nc2ccccc2c(=O)n1-c1ccc(Cl)cc1,-1,8,41,-2,-1,10,

# Bioassay records deposited in PubChem BioAssay by several laboratories.
